Where “and” joins values, the source holds several entries; their conditions need not be identical. Equal entries are not always repeated. The source holds several records for some structures; these can differ, active in one and inactive in another. Calls of active or inactive are those of the source. Rule for the calls: active = hit-call score of the fitted dose curve at least 0.9, where 1 is the maximum; inactive = score below 0.9.
Key:
Settings in all cases: mRNA level, 48 h; actives raise or lower the signal
[1] = read-out: cysteine-aspartic acid protease (CASP8), CASP8 (gene 841); assay: LTEA_HepaRG_CASP8: Life Technologies and Expression Analysis (LTEA) Assay for cysteine-aspartic acid protease (CASP8) using HepaRG (AID 2283480)
Outline: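 Differentiated HepaRG cells in serum-free induction medium, 48 h exposure, eight-point half-log series from 100 uM in 0.5% DMSO, duplicates. CASP8 mRNA by qRT-PCR, normalized to ACTB, GAPDH, POLR2A; bidirectional fit versus DMSO.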

[2] = read-out: Cytochrome P450 (CYP2B6), CYP2B6 (gene 1555); assay: LTEA_HepaRG_CYP2B6: Life Technologies and Expression Analysis (LTEA) Assay for Cytochrome P450 (CYP2B6) using HepaRG (AID 2283481)
Outline: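 Using 48 h treatment of HepaRG cells in serum-free induction medium, concentrations spanned half-log steps from 100 uM in 0.5% DMSO vehicle. CYP2B6 mRNA induction or loss is scored by qRT-PCR against DMSO.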

[3] = read-out: Cytochrome P450 2C19 (Homo sapiens) (UniProt P33261); assay: LTEA_HepaRG_CYP2C19: Life Technologies and Expression Analysis (LTEA) Assay for CYP2C19 using HepaRG (AID 2283482)
Outline: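 Human HepaRG liver cells received test chemicals for 48 h (highest 100 uM, half-log dilutions in 0.5% DMSO). CYP2C19 mRNA induction or loss is read by multiplexed qRT-PCR and fitted in both directions versus vehicle.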

[4] = read-out: CYP2C8 (gene 1558); assay: LTEA_HepaRG_CYP2C8: Life Technologies and Expression Analysis (LTEA) Assay for CYP2C8 using HepaRG (AID 2283483)
Outline: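 Differentiated HepaRG cells in serum-free induction medium exposed 48 h in duplicate to 8 half-log concentrations from 100 uM in 0.5% DMSO. CYP2C8 mRNA by qRT-PCR normalized to ACTB, GAPDH, POLR2A; bidirectional fit versus DMSO.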

[5] = read-out: CYP2C9 (gene 1559); assay: LTEA_HepaRG_CYP2C9: Life Technologies and Expression Analysis (LTEA) Assay for CYP2C9 using HepaRG (AID 2283484)
Outline: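 Differentiated human HepaRG cells in serum-free induction medium were exposed 48 h to chemicals in 8-point half-log series from 100 uM (0.5% DMSO), in duplicate. CYP2C9 mRNA was measured by qRT-PCR, normalized to ACTB/GAPDH/POLR2A, with bidirectional fitting versus DMSO.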

[6] = read-out: CYP2E1 (gene 1571); assay: LTEA_HepaRG_CYP2E1: Life Technologies and Expression Analysis (LTEA) Assay for CYP2E1 using HepaRG (AID 2283485)
Outline: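 Differentiated HepaRG cells were treated in duplicate for 48 h with chemicals in 0.5% DMSO, from 100 uM downward in half-log dilutions. RNA was then analysed by qRT-PCR for CYP2E1 induction or loss.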

[7] = read-out: CYP4A11 (gene 1579); assay: LTEA_HepaRG_CYP4A11: Life Technologies and Expression Analysis (LTEA) Assay for CYP4A11 using HepaRG (AID 2283486)
Outline: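 Readout is CYP4A11 mRNA induction or suppression (qRT-PCR, ACTB/GAPDH/POLR2A normalization) in human HepaRG cells after 48 h chemical treatment, concentrations to 100 uM in 0.5% DMSO, fitted bidirectionally against vehicle.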

[8] = read-out: Cytochrome P450 3A4 (Homo sapiens) (UniProt P08684); assay: LTEA_HepaRG_CYP3A4: Life Technologies and Expression Analysis (LTEA) Assay for CYP3A4 using HepaRG (AID 2283487)
Outline: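 Differentiated HepaRG cells, plated 48 h, then dosed 48 h in serum-free induction medium with 0.5% DMSO, 8 half-log concentrations up to 100 uM, duplicate. CYP3A4 mRNA by qRT-PCR, normalized to ACTB/GAPDH/POLR2A; bidirectional fit versus DMSO.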

[9] = read-out: DNA damage-inducible transcript 3 (DDIT3), DDIT3 (gene 1649); assay: LTEA_HepaRG_DDIT3: Life Technologies and Expression Analysis (LTEA) Assay for DNA damage-inducible transcript 3 (DDIT3) using HepaRG (AID 2283488)
Outline: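 Changes in DDIT3 transcript, in either direction relative to 0.5% DMSO vehicle, were quantified by TaqMan qRT-PCR after 48 h chemical exposure of HepaRG cells at 8 concentrations, maximum 100 uM.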

[10] = read-out: Pro-epidermal growth factor (Homo sapiens) (UniProt P01133); assay: LTEA_HepaRG_EGF: Life Technologies and Expression Analysis (LTEA) Assay for Epidermal growth factor (EGF) using HepaRG (AID 2283489)
Outline: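 EGF expression changes in human HepaRG cells are scored by bidirectional fitting relative to 0.5% DMSO controls. Chemicals are tested at eight half-log concentrations up to 100 uM for 48 h in serum-free induction medium.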

Measured: AC50

Cytochrome P450 3A4 (Homo sapiens), sequence (P08684 whole entry, looked up): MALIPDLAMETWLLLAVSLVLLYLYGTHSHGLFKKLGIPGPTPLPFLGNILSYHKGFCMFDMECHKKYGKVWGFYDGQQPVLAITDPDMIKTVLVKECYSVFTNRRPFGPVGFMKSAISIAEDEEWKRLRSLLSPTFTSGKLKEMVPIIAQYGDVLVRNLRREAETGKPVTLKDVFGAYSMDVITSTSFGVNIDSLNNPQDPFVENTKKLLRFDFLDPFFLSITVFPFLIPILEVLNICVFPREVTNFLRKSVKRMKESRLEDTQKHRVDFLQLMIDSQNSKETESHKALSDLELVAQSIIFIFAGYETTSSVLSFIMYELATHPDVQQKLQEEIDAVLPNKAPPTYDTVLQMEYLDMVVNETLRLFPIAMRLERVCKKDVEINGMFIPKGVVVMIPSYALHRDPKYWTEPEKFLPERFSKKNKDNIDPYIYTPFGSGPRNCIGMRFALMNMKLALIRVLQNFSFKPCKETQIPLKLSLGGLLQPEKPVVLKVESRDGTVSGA
Cytochrome P450 2C19 (Homo sapiens), sequence (P33261 whole entry, looked up): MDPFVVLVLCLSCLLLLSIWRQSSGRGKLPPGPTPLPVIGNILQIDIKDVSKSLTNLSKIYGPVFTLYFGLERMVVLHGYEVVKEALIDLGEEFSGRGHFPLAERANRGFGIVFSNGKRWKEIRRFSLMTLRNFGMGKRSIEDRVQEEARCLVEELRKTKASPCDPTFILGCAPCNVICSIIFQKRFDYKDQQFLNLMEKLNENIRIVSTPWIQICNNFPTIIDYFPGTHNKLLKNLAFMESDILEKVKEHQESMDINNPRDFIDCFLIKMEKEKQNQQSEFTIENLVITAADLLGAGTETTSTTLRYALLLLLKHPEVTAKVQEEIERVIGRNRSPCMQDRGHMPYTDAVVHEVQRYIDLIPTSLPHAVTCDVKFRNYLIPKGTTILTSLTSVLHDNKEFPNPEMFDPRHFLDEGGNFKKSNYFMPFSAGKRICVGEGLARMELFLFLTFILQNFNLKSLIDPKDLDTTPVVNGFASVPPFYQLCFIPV

CN1CSC(=S)N(C)C1
inactive: all assays above

N#CN
not listed: [1]
inactive: all other assays above

ClC1C(Cl)C(Cl)C(Cl)C(Cl)C1Cl (configuration not stated)
inactive: [4] | [5] | [7] | [9] | [10]
active: [2] 758 nM and 392 nM | [3] 1.1 µM and 1.12 µM | [4] 0.418 µM | [5] 1.93 µM | [7] 12.6 µM | [10] 1.92 µM

CCC(C)Nc1c([N+](=O)[O-])cc(C(C)(C)C)cc1[N+](=O)[O-] (configuration not stated)
inactive: [1] | [5] | [9]
active: [2] 3.52 µM | [3] 12.9 µM | [4] 12.6 µM | [7] 50 µM | [8] 6.12 µM | [10] 10.7 µM

OCCOc1ccccc1
active: [2] 50 µM
not listed: [1] | [6]
inactive: all other assays above

CCOC1Oc2ccc(OS(C)(=O)=O)cc2C1(C)C (configuration not stated)
active: [2] 91.3 µM | [3] 11.7 µM | [4] 86.4 µM | [5] 82 µM | [6] 62.6 µM | [7] 69.1 µM | [8] 11.8 µM | [9] 93 µM
inactive: [1] | [10]

O=[N+]([O-])/N=C1\NCCN1Cc1ccc(Cl)nc1
inactive: [7] | [8] | [9]
active: [2] 13.2 µM | [3] 34 µM | [4] 74.1 µM | [5] 38.1 µM | [10] 30.2 µM

Cc1[nH]c(=O)n(C(C)(C)C)c(=O)c1Cl
active: [2] 15.6 µM | [3] 31.1 µM
not listed: [1] | [6]
inactive: all other assays above

CCC(C)(NC(=O)c1cc(Cl)c(C)c(Cl)c1)C(=O)CCl (configuration not stated)
active: [2] 90.1 µM | [3] 85.4 µM | [4] 81.6 µM | [5] 79.5 µM | [7] 50.2 µM | [8] 88.2 µM | [9] 78.3 µM
inactive: [10]

O=C(NC(=O)c1c(F)cccc1F)Nc1ccc(OC(F)(F)C(F)OC(F)(F)F)c(Cl)c1 (configuration not stated)
not listed: [1] | [6]
inactive: all other assays above

Oc1ccc(Cl)cc1Cc1ccccc1
inactive: [2] | [3] | [4] | [5] | [7] | [8] | [9] | [10]
active: [3] 83.7 µM and 50.5 µM | [5] 79.2 µM | [7] 81.7 µM and 81.2 µM

O=S(=O)(O)C(F)(F)C(F)(F)C(F)(F)C(F)(F)C(F)(F)C(F)(F)C(F)(F)C(F)(F)F
inactive: [3] | [5] | [8] | [10]
active: [2] 88.9 µM [middle of 4 runs] | [3] 89.3 µM and 12.1 µM and 11 µM | [4] 88.2 µM and 12.1 µM and 87.9 µM | [5] 80.2 µM and 88.7 µM | [9] 60.1 µM [middle of 4 runs]

Clc1ccccc1-c1nnc(-c2ccccc2Cl)nn1
active: [2] 7.28 µM | [3] 15.3 µM | [6] 20.7 µM | [8] 9.38 µM
not listed: [1]
inactive: all other assays above

CC(C)(C)C(O)/C(=C\c1ccc(Cl)cc1Cl)n1cncn1 (configuration not stated)
active: [2] 0.748 µM | [3] 4.01 µM | [4] 3.88 µM | [7] 21.9 µM | [8] 84.5 µM | [9] 29.4 µM
inactive: [5] | [10]

N#Cc1c(Cl)c(Cl)c(Cl)c(C#N)c1Cl
active: [4] 50 µM | [7] 50 µM | [8] 19 µM | [9] 19.1 µM | [10] 6.66 µM
inactive: [2] | [3] | [5]

CC(C)OC(=O)Nc1cccc(Cl)c1
active: [2] 50 µM
not listed: [6]
inactive: all other assays above

CCOCN(C(=O)CCl)c1c(C)cccc1CC
active: [2] 0.077 µM | [3] 89.5 µM | [4] 83.6 µM | [5] 80.2 µM | [7] 83.5 µM
inactive: [8] | [9] | [10]

O=S1OCC2C(CO1)C1(Cl)C(Cl)=C(Cl)C2(Cl)C1(Cl)Cl (configuration not stated)
active: [2] 90.1 µM | [3] 89.2 µM | [4] 81.1 µM | [5] 82.4 µM | [7] 62.6 µM | [8] 11.7 µM | [9] 80 µM
inactive: [1] | [10]

O=C(O)C(F)(F)C(F)(F)C(F)(F)C(F)(F)C(F)(F)C(F)(F)C(F)(F)F
inactive: [4] | [5] | [6] | [8] | [9] | [10]
active: [2] 17.9 µM and 3.15 µM | [3] 9.92 µM and 5.55 µM | [4] 12.8 µM | [7] 12.8 µM and 6.48 µM

CCCN(CCOc1c(Cl)cc(Cl)cc1Cl)C(=O)n1ccnc1
active: [2] 31 µM | [3] 36.8 µM | [4] 28.4 µM | [5] 31.9 µM | [7] 18.2 µM | [8] 36.2 µM | [9] 24 µM | [10] 12.1 µM

CC(C)(C)C(O)C(Oc1ccc(Cl)cc1)n1cncn1 (configuration not stated)
inactive: [4] | [5] | [9] | [10]
active: [2] 2.21 µM and 3.37 µM and 1.68 µM | [3] 2.61 µM and 3.24 µM and 1.89 µM | [4] 3.91 µM and 4.21 µM | [6] 25.8 µM and 25.3 µM and 29.5 µM | [7] 18.1 µM and 13.8 µM and 25.4 µM

Source: PubChem BioAssay (EPA / NIEHS)
